The target of experiment [1] is Acetylcholinesterase (Homo sapiens) (UniProt P22303). The experiment is described as follows: Acetylcholinesterase (AChE) small molecule antagonists: colormetric cell-based qHTS assay (AID 1347395). Note: nearly all actives have a fitted effect of over 30% in size. Note: potency is the fitted concentration of half-maximal effect. In short, it runs like this: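 Homogeneous whole-cell format. SH-SY5Y cells seeded overnight, dosed with compound (30 min, 37 C, 5% CO2), then given DTNB/acetylthiocholine cocktail for 90 min at 37 C; colorimetric signal.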
Acetylcholinesterase (Homo sapiens), sequence (P22303 whole entry, looked up): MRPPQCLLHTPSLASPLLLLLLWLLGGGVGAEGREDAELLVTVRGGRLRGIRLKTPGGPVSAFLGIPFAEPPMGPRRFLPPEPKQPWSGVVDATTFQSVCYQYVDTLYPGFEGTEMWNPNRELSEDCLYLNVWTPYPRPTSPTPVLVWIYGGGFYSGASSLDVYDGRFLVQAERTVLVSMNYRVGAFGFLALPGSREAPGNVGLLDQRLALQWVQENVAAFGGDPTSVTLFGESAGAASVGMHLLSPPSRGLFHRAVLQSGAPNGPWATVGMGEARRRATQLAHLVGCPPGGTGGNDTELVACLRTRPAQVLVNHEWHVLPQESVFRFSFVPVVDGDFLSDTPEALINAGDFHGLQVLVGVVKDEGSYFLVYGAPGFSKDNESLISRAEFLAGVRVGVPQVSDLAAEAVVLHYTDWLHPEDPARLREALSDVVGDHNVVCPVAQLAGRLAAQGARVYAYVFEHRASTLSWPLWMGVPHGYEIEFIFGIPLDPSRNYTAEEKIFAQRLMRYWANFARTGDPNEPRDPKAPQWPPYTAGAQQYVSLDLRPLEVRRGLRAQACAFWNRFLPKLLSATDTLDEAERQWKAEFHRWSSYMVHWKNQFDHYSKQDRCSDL

Experiment [2] has the same target. Put plainly: Acetylcholinesterase (AChE) small molecule antagonists: enzyme-based qHTS assay (AID 1347397). Note: nearly all actives have a fitted effect of over 55% in size. As to conditions: Potency: AChE enzyme activity inhibition; outcome: AChE enzyme activity inhibition. In short, it runs like this: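 Absorbance-based detection of thiocholine with DTNB served as the read-out. Recombinant human AChE was exposed to compound for 30 min at RT before a 10 min RT incubation with acetylthiocholine.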
Background: Quantitative high-throughput screening tests each substance at several concentrations.

Experiment [3] has the same target. Put plainly: Acetylcholinesterase (AChE) small molecule antagonists: fluorescence cell-based qHTS assay (AID 1347398). Note: nearly all actives have a fitted effect of over 50% in size. Note: potency is the fitted concentration of half-maximal effect. Conditions: Potency: AChE activity; outcome: AChE activity. An outline of the steps:
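Fluorimetric cell-based assay: intact SH-SY5Y cells, 30 min compound preincubation at 37 C, acetylthiocholine substrate with thiol probe Thiolite Green, 40 min RT development, fluorescence 490/520 nm.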

For experiment [4] the target is unchanged. The experiment is described as follows: Acetylcholinesterase (AChE) small molecule antagonists: enzyme-based qHTS assay with human liver microsomes (AID 1347399). Note: nearly all actives have a fitted effect of over 60% in size. Conditions: Potency: qHTS inhibition; outcome: qHTS inhibition. An outline of the steps:
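Recombinant human AChE (50 mU/mL in the enzyme mix) and human liver microsomes (0.25 mg/mL final) were preincubated with compound and NADPH (0.25 mg/mL final) for 30 min at 37 C. Acetylthiocholine/DTNB was then added; thiocholine was read colorimetrically after 10 min at room temperature.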

Structures are written as SMILES. Values without a mark were called inactive. Results filed as inconclusive are left out. Calls of active or inactive are those of the source. Calls come from the whole dose curve.
% is set by controls: 0 for no effect and ±100 for the full control effect.

As to `CC1(C)CC(N)CC(C)(CN)C1` (stereo not given), the Potency result in experiment [1], in experiment [2], in experiment [3] and in experiment [4] was “inactive” throughout.

With `CC(C)CC(=O)C1C(=O)c2ccccc2C1=O`, the Potency result in experiment [1], in experiment [2], in experiment [3] and in experiment [4] was “inactive” in each case.

For the compound `CN(c1nccc(=O)[nH]1)C1CCN(c2nc3ccccc3n2Cc2ccc(F)cc2)CC1`, the Potency entry in experiment [1], in experiment [2], in experiment [3] and in experiment [4] was “inactive” in each case.

For the compound `CC(=O)CCc1ccc(OC(C)=O)cc1`, the Potency entry in experiment [1], in experiment [2], in experiment [3] and in experiment [4] was “inactive” each time.

For the compound `Cc1cccc(C(=O)O)c1`, the Potency entry in experiment [1], in experiment [2], in experiment [3] and in experiment [4] was “inactive” throughout.

As to `Nc1ccc2c(c1)C(=O)c1ccccc1C2=O`, the Potency result in experiment [1], in experiment [2], in experiment [3] and in experiment [4] was “inactive” each time.

`OC/C=C/c1ccccc1`: the Potency result in experiment [1], in experiment [2], in experiment [3] and in experiment [4] was “inactive” throughout.

Turning to `O=P(c1ccccc1)(c1ccccc1)c1ccccc1`, the Potency result in experiment [1], in experiment [2], in experiment [3] and in experiment [4] was “inactive” in each case.

Consider `CCCCCCCCN(C)C`, for which the Potency entry in experiment [1], in experiment [2], in experiment [3] and in experiment [4] was “inactive” throughout.

As to `CCCCCCCCO`, the Potency result in experiment [1], in experiment [2], in experiment [3] and in experiment [4] was “inactive” each time.

Consider `CC(C)(C)NCC(O)COc1ccccc1OCC1CCCO1` (stereo not given), for which the Potency entry in experiment [1], in experiment [2], in experiment [3] and in experiment [4] was “inactive” in each case.

Regarding `Nc1ccc(Oc2ccc(Cl)cc2)cc1`, the Potency result in experiment [1], in experiment [2], in experiment [3] and in experiment [4] was “inactive” each time.

With `CCC(C)c1ccccc1O` (stereo not given), the Potency entry in experiment [1], in experiment [2], in experiment [3] and in experiment [4] was “inactive” each time.

Regarding `c1ccc(COCc2ccccc2)cc1`, the Potency entry in experiment [1], in experiment [2], in experiment [3] and in experiment [4] was “inactive” each time.

On to `CCCCCCCOC(=O)c1ccc(O)cc1`, for which the Potency entry in experiment [1], in experiment [2], in experiment [3] and in experiment [4] was “inactive” throughout.

With `CCN1C(=O)c2ccccc2C1Nc1ccc(OCCN2CCCCC2)cc1` (stereo not given), the Potency result in experiment [1], in experiment [2], in experiment [3] and in experiment [4] was “inactive” each time.

Turning to `CC(=O)N[C@H]1[C@H]([C@H](O)[C@H](O)CO)OC(C(=O)O)=C[C@@H]1N=C(N)N`, the Potency result in experiment [1], in experiment [2], in experiment [3] and in experiment [4] was “inactive” in each case.

With `Nc1ccc2cc(S(=O)(=O)O)cc(O)c2c1N=Nc1ccccc1C(F)(F)F`, the Potency entry in experiment [1], in experiment [2], in experiment [3] and in experiment [4] was “inactive” throughout.

For the compound `O=C(NCC1CN(c2ccc(N3CCOCC3=O)cc2)C(=O)O1)c1ccc(Cl)s1` (stereo not given), the Potency result in experiment [1], in experiment [2], in experiment [3] and in experiment [4] was “inactive” throughout.

Consider `O=C(c1ccccc1)c1ccc(O)c(O)c1O`, for which the Potency entry in experiment [1], in experiment [2], in experiment [3] and in experiment [4] was “inactive” each time.

As for `CCc1cnc(C(=O)O)c(C(=O)O)c1`, the Potency entry in experiment [1], in experiment [2], in experiment [3] and in experiment [4] was “inactive” each time.

On to `C=CCOC(=O)CCC1CCCCC1`, for which the Potency result in experiment [1], in experiment [2], in experiment [3] and in experiment [4] was “inactive” in each case.

Consider `CC(=O)c1ccc2ccc3ccccc3c2c1`, for which the Potency entry in experiment [1], in experiment [2], in experiment [3] and in experiment [4] was “inactive” each time.

Take `CCCCN(CCCC)c1ccc(C(=O)c2ccccc2C(=O)O)c(O)c1`: the Potency result in experiment [1], in experiment [2], in experiment [3] and in experiment [4] was “inactive” throughout.

Turning to `O=C(O)c1cc2ccccc2cc1O`, the Potency result in experiment [1], in experiment [2], in experiment [3] and in experiment [4] was “inactive” in each case.

For the compound `C#Cc1cccc(Nc2ncnc3cc(OCCOC)c(OCCOC)cc23)c1`, the Potency entry in experiment [1], in experiment [2], in experiment [3] and in experiment [4] was “inactive” each time.

Turning to `CCc1ccccc1O`, the Potency result in experiment [1], in experiment [2], in experiment [3] and in experiment [4] was “inactive” each time.

`CCCC(O)C(CC)CO` (stereo not given): the Potency result in experiment [1], in experiment [2], in experiment [3] and in experiment [4] was “inactive” throughout.

Take `C1CCCCC1`: the Potency entry in experiment [1], in experiment [2], in experiment [3] and in experiment [4] was “inactive” in each case.

Regarding `O=C(Cl)c1ccc(F)c(Cl)c1`, the Potency result in experiment [1], in experiment [2], in experiment [3] and in experiment [4] was “inactive” throughout.

`C=CC(=O)NCOCCCC`: the Potency entry in experiment [1], in experiment [2], in experiment [3] and in experiment [4] was “inactive” each time.

On to `CCCCN(CCCC)CCCCCCN(CCCC)CCCC`, for which the Potency result in experiment [1], in experiment [2], in experiment [3] and in experiment [4] was “inactive” throughout.

As to `F[B-](F)(F)F`, the Potency entry in experiment [1], in experiment [2], in experiment [3] and in experiment [4] was “inactive” throughout.

Regarding `CC(=O)N1CCN(c2ccc(OC[C@H]3CO[C@](Cn4ccnc4)(c4ccc(Cl)cc4Cl)O3)cc2)CC1`, the Potency in experiment [1] was 35.6 µM (active); in experiment [3], 31.7 µM (active). The Potency entry in experiment [2] and in experiment [4] was “inactive” in each case.

With `O=c1oc2cc(O)ccc2c2oc3cc(O)ccc3c12`, the Potency result in experiment [1], in experiment [2], in experiment [3] and in experiment [4] was “inactive” in each case.

With `O=C1O[C@H](CO)[C@@H](O)[C@H](O)[C@H]1O`, the Potency result in experiment [1], in experiment [2], in experiment [3] and in experiment [4] was “inactive” in each case.

On to `CCC(=O)OC(C)c1ccccc1` (stereo not given), for which the Potency result in experiment [1], in experiment [2], in experiment [3] and in experiment [4] was “inactive” each time.

In the case of `COC(=O)NN`, the Potency result in experiment [1], in experiment [2], in experiment [3] and in experiment [4] was “inactive” in each case.

With `CC1=C(O)C(=O)OC1C` (stereo not given), the Potency result in experiment [1], in experiment [2], in experiment [3] and in experiment [4] was “inactive” throughout.

On to `Cc1cc(C2CCCCC2)n(O)c(=O)c1`, for which the Potency entry in experiment [1], in experiment [2], in experiment [3] and in experiment [4] was “inactive” in each case.

With `CCO[Si](OCC)(OCC)c1ccccc1`, the Potency entry in experiment [1], in experiment [2], in experiment [3] and in experiment [4] was “inactive” throughout.

For the compound `CCO[Si](CCCNC(N)=O)(OCC)OCC`, the Potency result in experiment [1], in experiment [2], in experiment [3] and in experiment [4] was “inactive” each time.

On to `C/C=C1/CC2C=CC1C2` (stereo not given), for which the Potency entry in experiment [1], in experiment [2], in experiment [3] and in experiment [4] was “inactive” in each case.

Turning to `CCC1COC(=O)O1` (stereo not given), the Potency result in experiment [1], in experiment [2], in experiment [3] and in experiment [4] was “inactive” in each case.

For `Cc1ccc2c(ccc3ccccc32)c1`, the Potency entry in experiment [1], in experiment [2], in experiment [3] and in experiment [4] was “inactive” in each case.

Take `O=NN(CCCl)C(=O)NCCCl`: the Potency result in experiment [1], in experiment [2], in experiment [3] and in experiment [4] was “inactive” throughout.

Take `CCCCCCCCCCCCI`: the Potency entry in experiment [1], in experiment [2], in experiment [3] and in experiment [4] was “inactive” in each case.

For `Cc1cccc(C)c1NC(=O)c1ccc(N)cc1`, the Potency entry in experiment [1], in experiment [2], in experiment [3] and in experiment [4] was “inactive” each time.

Turning to `COC(=O)c1ccc2cc(C(=O)OC)ccc2c1`, the activity, negative = inhibition in experiment [1] is 3.17% [at 23.6 µM]. In addition, the values for the activity change, negative = inhibition in experiment [2], in experiment [3] and in experiment [4] were -0.273% [at 23.6 µM], -7.2% [at 23.8 µM] and -4.52% [at 23.6 µM], respectively.

In the case of `Cc1cccc(C)c1NC(=O)CN1CCCC1`, the Potency result in experiment [1], in experiment [2], in experiment [3] and in experiment [4] was “inactive” in each case.

`O=C1O[C@H]([C@@H](O)CO)C(O)=C1O`: the Potency entry in experiment [1], in experiment [2], in experiment [3] and in experiment [4] was “inactive” throughout.

On to `[O-][n+]1ccccc1SSc1cccc[n+]1[O-]`, for which the activity, negative = inhibition in experiment [1] is -9.35% [at 23.6 µM]. For the same compound, the activity change, negative = inhibition was -9.5% [at 23.6 µM] in experiment [2] and -15.2% [at 23.6 µM] in experiment [4]. In experiment [3], the Potency was 12 µM (active).

Regarding `CCCCC(CC)CCC(CC(C)C)OS(=O)(=O)O` (stereo not given), the Potency result in experiment [1], in experiment [2], in experiment [3] and in experiment [4] was “inactive” throughout.

Turning to `CCCCCCCCCCCCCCC`, the Potency entry in experiment [1], in experiment [2], in experiment [3] and in experiment [4] was “inactive” each time.

As to `CC[C@]12CCCN3CCc4c(n(c5ccccc45)[C@@](O)(C(=O)OC)C1)[C@@H]32`, the Potency result in experiment [1], in experiment [2], in experiment [3] and in experiment [4] was “inactive” each time.

In the case of `O=C(OCCOCCO)c1ccccc1Nc1cccc(C(F)(F)F)c1`, the Potency entry in experiment [1], in experiment [2], in experiment [3] and in experiment [4] was “inactive” each time.

On to `CC(N)CN` (stereo not given), for which the Potency result in experiment [1], in experiment [2], in experiment [3] and in experiment [4] was “inactive” in each case.

For `COc1ccc2[nH]cc(CCNC(C)=O)c2c1`, the Potency result in experiment [1], in experiment [2], in experiment [3] and in experiment [4] was “inactive” each time.

For `CN1CCN(c2c(F)cc3c(=O)c(C(=O)O)cn4c3c2SCC4)CC1`, the Potency result in experiment [1], in experiment [2], in experiment [3] and in experiment [4] was “inactive” throughout.

With `CC1Cc2ccccc2N1NC(=O)c1ccc(Cl)c(S(N)(=O)=O)c1` (stereo not given), the Potency result in experiment [1], in experiment [2], in experiment [3] and in experiment [4] was “inactive” throughout.

For the origin of these results see PubChem BioAssay (Tox21).
